Data taken from PubChem BioAssay AID493005 (National Center for Advancing Translational Sciences (NCATS), 2010).
Screen size: about 340,000 compounds; fewer than 10 were called active. The call rests on the fitted dose curve; in most records, active means well fitted inhibition curve with a large enough effect in the main read-out, with a control signal flat (not every such curve was filed as active); inconclusive means small, poorly fitted or top-dose-only effect, or effect the other way, or a change in a side signal; inactive means no such curve, though single readings can be large or run the other way. A selection follows.

Each compound was assayed against Tumor susceptibility gene 101 protein (Homo sapiens) (UniProt Q99816) (assay: qHTS Assay for Iinhibitors of HIV-1 Budding by Blocking the Interaction of PTAP/TSG101). Details: Fluorescence polarization, FITC-PTAP peptide / Tsg101 binding; series mostly up to 115 µM.
Text: NIH Molecular Libraries Probe Production Network [MLPCN] NIH Chemical Genomics Center [NCGC] MLPCN Grant: 1 R03 MH087464-01A1 PI Name: Dr. Eric Freed, NCI NCGC Assay Overview: Stages of the HIV-1 replication cycle, specifically virus assembly and release, provide underexploited targets for the development of novel antiviral inhibitors. The late stages of HIV-1 replication are mediated by the Gag precursor protein, Pr55Gag. Expression of Pr55Gag is both necessary and sufficient for the production of virus-like particles from Gag-expressing cells. The Gag protein hijacks key host proteins involved in endocytic machinery of the host cell to promote endosomal processing and viral budding. The budding process requires a direct interaction between a […] (PTAP) motif in the p6 domain of Gag and the cellular endosomal sorting protein known as Tsg101. In this way, the Gag PTAP motif promotes the host cells to recruit viral particles to the plasma membrane where the new viral particles are released, effectively turning the host cells into viral factories. A fluorescence anisotropy assay has been developed to quantitatively measure the PTAP-Tsg101 interaction which can be used to screen for inhibitors of this interaction.
NCGC Assay Protocol Summary: Two uL of the Tsg101 binding domain in buffer (10 mM HEPES pH 7.5; 0.15 M NaCl, 0.01% Tween 20; 3 mM EDTA;0.1 mM TCEP) was dispensed into Greiner black MB 1536-well plates (final concentration 10 uM). Then, 23 nL of compounds or DMSO were delivered to each well using a pin tool. Finally, 2 uL of a FITC-labeled peptide containing the PTAP motif (1) in the same buffer was dispensed (50 nM final concentration) and the binding was allowed to proceed for 20 min. at r.t. Fluorescent polarization was determined using FITC excitation and polarized emission filters on a Perkin Elmer Viewlux. Keywords: Tsg101, PTAP, Gag, HIV, fluorescent polarization, MLSMR, MLPCN, NIH Roadmap, qHTS, NCGC

Tumor susceptibility gene 101 protein (Homo sapiens), sequence (Q99816 whole entry, looked up): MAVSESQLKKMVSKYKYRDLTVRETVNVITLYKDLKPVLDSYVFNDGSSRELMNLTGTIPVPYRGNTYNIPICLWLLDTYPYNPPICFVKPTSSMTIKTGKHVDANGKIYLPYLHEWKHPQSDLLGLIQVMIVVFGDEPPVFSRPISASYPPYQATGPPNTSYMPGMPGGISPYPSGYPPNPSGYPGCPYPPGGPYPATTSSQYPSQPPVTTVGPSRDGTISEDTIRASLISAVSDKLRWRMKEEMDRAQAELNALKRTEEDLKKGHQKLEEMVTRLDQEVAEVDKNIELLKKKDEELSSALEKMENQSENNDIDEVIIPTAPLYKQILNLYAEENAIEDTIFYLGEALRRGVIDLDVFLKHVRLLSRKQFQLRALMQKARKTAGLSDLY

outcome, inactive:
Cc1cccc(-n2c(Cc3cc(=O)[nH]c(=O)[nH]3)nnc2SC(C)C)c1
Cc1ccccc1C(=O)N1CCC(C(=O)Nc2ccc(S(=O)(=O)N(C)C(C)C)cc2)CC1
Cc1no[n+]([O-])c1COc1ccccc1/C=C1\NC(=S)NC1=O
Cc1coc2cc3oc(=O)c(CCC(=O)O)c(C)c3cc12
CC(C)Cc1nnc(N)s1
Cc1ccc2c(c1)N(CC(=O)NCCCN1CCCCC1)C(=O)c1cccnc1O2
CC1CC(C)CN(C(=O)CCNC(=O)Cn2cnc3ccccc3c2=O)C1 (stereo not drawn)
O=C(Cc1ccc(S(=O)(=O)N2CCOCC2)s1)NCCOc1ccccc1F
O=C(COc1ccc2c(c1)CCC2)N1CCN(c2ccc(F)cc2)CC1
CN(C)c1ccc(Nc2c3c4c(cccc4n(C)c2=O)C(=O)c2ccccc2-3)cc1
CC(Cc1cccs1)NC(=O)c1cccc(Cl)c1 (stereo not drawn)
O=C(Cc1ccc([N+](=O)[O-])cc1)NCCc1ccc2c(c1)OCO2
CCC(CC)C(=O)Nc1c2c(nn1-c1ccc(C)cc1)CS(=O)(=O)C2
CCCC1(C(=O)OCC)NC(c2ccc(N(C)C)cc2)C2C(=O)N(c3ccc4c(c3)OCCO4)C(=O)C21 (stereo not drawn)
COc1cc2c(cc1CNC[C@H]1O[C@@H](n3cnc(C(N)=O)n3)[C@H](O)[C@@H]1O)OCO2
COc1ccc(/C=C/C2=CC(C)(C)NC(=S)N2)c(OC)c1
O=C(NC1CCN(C(=S)Nc2ccc(Cl)cc2)CC1)C1CCCCC1
N#CC1(NC(=O)COC(=O)CSc2ccc(F)cc2)CCCCC1
CC(=O)c1ccc(Cc2ncc(C(F)(F)F)cc2Cl)s1
COc1ccc(-c2cc(C(F)(F)F)n3nc(C(=O)N4CCOCC4)c(Cl)c3n2)cc1
Cc1ccsc1C1C(C#N)=C(N)OC2=C1C(=O)CC(C)C2 (stereo not drawn)
O=[N+]([O-])c1cccc(S(=O)(=O)N2CCCCCC2)c1
CC(C)c1ccc(S(=O)(=O)N2CCC3(CC2)OCCO3)cc1
O=C(CN1C(=O)NC2(CCCC2)C1=O)NCC1CCCO1 (stereo not drawn)
NC(=O)c1ccc(CN2CCC(Cc3ccccc3)CC2)cc1
O=C(N/C(=C\c1ccc(O)cc1)C(=O)N1CCCCC1)c1ccccc1
O=C(O)C1C2C=CC(O2)C1C(=O)NCCc1cccc(Cl)c1 (stereo not drawn)
CC1=C(C(=O)N(C)C)C(c2ccccc2OC(F)F)NC(=O)N1 (stereo not drawn)
Cn1c2ccc(F)cc2c2nnc(NN)nc21
CC(C)Oc1ccc(CCc2n[nH]c(=S)n2Cc2ccccc2)cc1
CCc1nnc(NC(=O)CSc2nc3ccccc3c(=O)n2CCCOC)s1
O=C(Nc1ccc(-n2cccn2)cc1)C1CCN(Cc2ccsc2)CC1
CCOC(=O)C1Nc2ccc(C(F)(F)F)cc2C2C=CCC12 (stereo not drawn)
